Composite z-score and z-score data for five compounds are collected here from PubChem BioAssay.

The source made the active and inactive calls. Unless noted, no rule for the calls is given here.

A short description of test [1]: compounds binding Alexa647 anti-His antibody – biochemical, small-molecule microarray, 635 nm fluorescence, artefact control for SMM control protein annotation, primary screen (AID 1128).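 Also: score merges feature fluorescence with signal-to-noise for each printed compound spot.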 Particulars: higher = more signal.
The test system of test [2] is Human papillomavirus type 1a E7 protein (residues 1-88). The test is described as follows: HPV1a E7 small-molecule binders, primary screen, biochemical, small-molecule microarray, residues 1-88, 635 nm (AID 1129). Particulars: small-molecule microarray binding, fluorescence 635 nm; higher = more signal.
Test [3] addresses Focal adhesion kinase 1 (Homo sapiens) (UniProt Q05397). Description: PTK2 protein binding on printed compound slides – biochemical, small-molecule microarray, 635/667 nm fluorescence, BSA, DTT, primary screen (AID 1130).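 Also: composite of spot emission at 667 nm and signal to noise over triplicate slides.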 Particulars: 635 nm fluorescence, higher = more signal.
The subject of test [4] is Fibrinogen (Alexa647-labelled). The test is described as follows: Alexa647-fibrinogen binding to printed small molecules – biochemical, small-molecule microarray, 635/667 nm fluorescence, artefact control for SMM control-protein annotation, profiling panel (AID 1131).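 Also: z-score merges 667 nm fluorescence with per-spot signal-to-noise over triplicate slides.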 Particulars: fibrinogen-A647 binding fluorescence, higher = more signal.
In test [5] the target is Follistatin (Homo sapiens) (UniProt P19883). Description: FST protein binding to printed compounds – biochemical, small-molecule microarray, 635/667 nm fluorescence, primary screen (AID 1132). Particulars: 635 nm fluorescence, higher = more signal.
In test [6] the target is Fibroblast growth factor 2 (Homo sapiens) (UniProt P09038). The test is described as follows: basic fibroblast growth factor binding to printed compounds – biochemical, small-molecule microarray, 635/667 nm fluorescence, primary screen (AID 1133). Particulars: FGF2, fluorescence 635/667, higher = more signal.
A short description of test [7]: JC-1 mitochondrial potential readout, lung cancer cells – cell-based, A549, JC-1 fluorescence, basal, 24 h, 100 nL, profiling panel (AID 1138).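 Also: A549 lung adenocarcinoma cells under basal conditions with no added stimulus; test concentration not given here.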 Particulars: higher = more signal.
The next test has as its system Lefty1. Description: Lefty1 protein binding to printed compounds – biochemical, small-molecule microarray, 635/667 nm fluorescence, primary screen (AID 1139). Particulars: fluorescence 635/667, higher = more signal.
The test system of test [8] is wheat germ agglutinin (Triticum aestivum), Alexa647-labelled. Description: Alexa647-WGA lectin binding to printed small molecules – biochemical, small-molecule microarray, 635/667 nm fluorescence, artefact control for SMM control-protein annotation, profiling panel (AID 1140).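 Also: score merges 667 nm feature emission with signal to noise over triplicate slides.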 Particulars: WGA-A647 binding, 635 nm fluorescence, higher = more signal.
Test [9] addresses Luciferin 4-monooxygenase (Photinus pyralis) (UniProt P08659). Description: inhibition of purified Photinus pyralis luciferase – biochemical, luminescence, purified enzyme, 2006 set, primary screen (AID 1141).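 Also: cell-free assay with purified firefly luciferase at 100 ng per well in PBS; test concentration not given here.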 Particulars: purified firefly luciferase, SteadyGlo luminescence, 30 min; higher = more signal, called active from +8 up or from −8 down.
In test [10] the test system is Wnt5a (protein binding on small-molecule microarray). The test is described as follows: small molecules binding Wnt5a protein – biophysical, small-molecule microarray, 635/667 nm fluorescence, primary screen (AID 1142).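 Also: fluorescence read at 667 nm with signal to noise per printed feature.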 As to conditions: 635 nm fluorescence, higher = more signal.
Test [11] in a line: ATP-based viability of Huh7 replicon cells – cell-based, CellTiter-Glo luminescence, basal, 48 h, cytotoxicity control for HCV replication inhibitor project, primary screen (AID 1143).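 Also: Huh7 hepatoma cells carrying a hepatitis C replication reporter with no stimulus; test concentration not given here.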 Particulars: higher = more signal, called active from +8 up or from −8 down.
Test [12] is described as follows: Pseudomonas biofilm growth suppression – PAO1 strain, BacTiter-Glo luminescence, LB-PBS, primary screen (AID 1144). As to conditions: P. aeruginosa PAO1 biofilm, 12 h, higher = more signal.
The nature of test [13]: basal CRE-LacZ reporter activity in PC12 – cell-based, unstimulated, primary screen (AID 1145). Particulars: no forskolin, luminescence, 4.5 h, higher = more signal, called active from +8 up or from −8 down.
The nature of test [14]: forskolin-driven CRE-LacZ activity in PC12 – cell-based, CRE-LacZ reporter, forskolin-stimulated, primary screen (AID 1146).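 Also: PC12 cells with 6xCRE LacZ reporter stimulated by forskolin 10 µM; beta-galactosidase reporter signal reflecting CREB driven transcription.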 As to conditions: luminescence, 4.5 h, higher = more signal, called active from +8 up or from −8 down.
Test [15] has as its target Streptavidin (Streptomyces avidinii) (UniProt P22629). The test is described as follows: compounds binding control protein streptavidin – biophysical, small-molecule microarray, 635/667 nm fluorescence, artefact control for SMM compound annotation, primary screen (AID 1147).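 Also: signal reflects streptavidin binding to arrayed compounds as a control protein.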 As to conditions: higher = more signal.
Test [16] can be described thus: probe aInhba binding on compound microarray – biochemical, small-molecule microarray, 635/667 nm fluorescence, primary screen (AID 1148).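 Also: score merges 667nm spot fluorescence with signal-to-noise for antibody binding to printed compounds.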 Particulars: higher = more signal.
Test [17] has as its target Torsin-1A (Homo sapiens) (UniProt O14656). The test is described as follows: TOR1A wild-type binding on microarray – cell lysate, small-molecule microarray, lysate, 635/667 nm, primary screen (AID 1149). Particulars: COS7 hTOR1A-WT lysate, 635 nm fluorescence, higher = more signal.
For test [18] the target is unchanged. Description: torsin A mutant lysate binding on microarrays – cell lysate, small-molecule microarray, COS7 lysate, 635/667 nm fluorescence, primary screen (AID 1150).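 Also: score pools 667 nm emission and signal to noise measuring lysate protein binding.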 As to conditions: COS7 hTOR1A mutant lysate, 635 nm fluorescence, higher = more signal.
Test [19] has as its system Sonic hedgehog protein (Shh). Description: Sonic hedgehog microarray binding compounds – biochemical, small-molecule microarray, 635/667 nm fluorescence, primary screen (AID 1151).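 Also: Shh protein binding to compounds spotted on small-molecule microarray slides; score combines spot fluorescence intensity with signal-to-noise across triplicate slides.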 Particulars: 635 nm fluorescence, higher = more signal.

Sequence of Focal adhesion kinase 1 (Homo sapiens) (Q05397 whole entry, looked up): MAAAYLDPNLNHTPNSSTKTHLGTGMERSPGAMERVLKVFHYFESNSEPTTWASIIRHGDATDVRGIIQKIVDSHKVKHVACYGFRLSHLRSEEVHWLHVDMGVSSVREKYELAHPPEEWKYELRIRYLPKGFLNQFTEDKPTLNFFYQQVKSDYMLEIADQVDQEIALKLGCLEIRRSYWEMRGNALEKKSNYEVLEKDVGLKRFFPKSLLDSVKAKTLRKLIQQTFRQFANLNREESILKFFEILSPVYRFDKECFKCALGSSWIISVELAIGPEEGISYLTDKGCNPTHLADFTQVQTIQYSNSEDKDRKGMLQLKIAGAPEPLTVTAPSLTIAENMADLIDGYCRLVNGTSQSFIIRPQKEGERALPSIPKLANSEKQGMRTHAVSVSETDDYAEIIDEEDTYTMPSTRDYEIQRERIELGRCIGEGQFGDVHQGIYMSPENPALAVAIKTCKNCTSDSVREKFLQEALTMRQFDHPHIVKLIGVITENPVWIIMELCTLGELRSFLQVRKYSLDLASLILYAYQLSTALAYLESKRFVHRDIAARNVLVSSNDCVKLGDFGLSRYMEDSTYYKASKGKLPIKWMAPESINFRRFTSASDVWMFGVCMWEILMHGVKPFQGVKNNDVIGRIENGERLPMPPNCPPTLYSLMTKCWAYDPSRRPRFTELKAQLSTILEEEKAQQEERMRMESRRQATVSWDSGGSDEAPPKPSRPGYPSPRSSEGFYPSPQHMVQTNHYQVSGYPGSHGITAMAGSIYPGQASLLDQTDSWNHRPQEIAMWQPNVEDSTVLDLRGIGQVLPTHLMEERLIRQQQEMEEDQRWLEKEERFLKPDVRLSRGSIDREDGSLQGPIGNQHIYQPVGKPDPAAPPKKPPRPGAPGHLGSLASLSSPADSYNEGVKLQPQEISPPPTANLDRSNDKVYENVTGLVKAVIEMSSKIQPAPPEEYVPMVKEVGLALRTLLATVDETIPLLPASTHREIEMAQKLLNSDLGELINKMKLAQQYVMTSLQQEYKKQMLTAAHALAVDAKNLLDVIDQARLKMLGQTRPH
Sequence of Torsin-1A (Homo sapiens) (O14656 whole entry, looked up): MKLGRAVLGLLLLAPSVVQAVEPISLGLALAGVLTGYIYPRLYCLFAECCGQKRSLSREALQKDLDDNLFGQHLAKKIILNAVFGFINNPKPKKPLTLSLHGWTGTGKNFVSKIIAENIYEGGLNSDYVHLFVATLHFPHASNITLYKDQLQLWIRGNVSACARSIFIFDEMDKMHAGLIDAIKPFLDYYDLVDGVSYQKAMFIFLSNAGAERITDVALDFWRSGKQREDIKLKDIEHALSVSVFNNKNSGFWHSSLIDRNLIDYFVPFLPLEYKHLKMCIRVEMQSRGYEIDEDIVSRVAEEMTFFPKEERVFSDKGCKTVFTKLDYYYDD
Sequence of Luciferin 4-monooxygenase (Photinus pyralis) (P08659 whole entry, looked up): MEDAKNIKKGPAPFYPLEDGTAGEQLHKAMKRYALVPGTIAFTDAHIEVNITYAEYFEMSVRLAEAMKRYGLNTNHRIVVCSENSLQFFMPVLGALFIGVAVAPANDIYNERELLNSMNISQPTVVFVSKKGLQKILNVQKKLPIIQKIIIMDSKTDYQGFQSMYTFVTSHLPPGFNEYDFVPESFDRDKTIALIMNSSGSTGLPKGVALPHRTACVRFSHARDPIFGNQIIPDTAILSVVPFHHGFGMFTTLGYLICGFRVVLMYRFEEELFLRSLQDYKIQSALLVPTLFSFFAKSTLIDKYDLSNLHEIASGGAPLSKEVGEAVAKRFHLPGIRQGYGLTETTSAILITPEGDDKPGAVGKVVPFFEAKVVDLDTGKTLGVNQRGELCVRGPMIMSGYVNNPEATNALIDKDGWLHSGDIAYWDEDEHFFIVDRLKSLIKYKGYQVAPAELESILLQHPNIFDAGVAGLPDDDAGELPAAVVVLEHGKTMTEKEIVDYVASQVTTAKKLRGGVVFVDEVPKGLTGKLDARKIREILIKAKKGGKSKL
Sequence of Fibroblast growth factor 2 (Homo sapiens) (P09038 whole entry, looked up): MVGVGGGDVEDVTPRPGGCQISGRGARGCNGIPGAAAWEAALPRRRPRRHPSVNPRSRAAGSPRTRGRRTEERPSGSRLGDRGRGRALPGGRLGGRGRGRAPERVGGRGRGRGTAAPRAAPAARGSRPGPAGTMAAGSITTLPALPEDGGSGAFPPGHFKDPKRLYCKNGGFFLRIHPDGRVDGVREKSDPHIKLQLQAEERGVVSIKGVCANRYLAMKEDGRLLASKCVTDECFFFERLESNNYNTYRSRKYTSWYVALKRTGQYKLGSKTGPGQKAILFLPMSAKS
Sequence of Follistatin (Homo sapiens) (P19883 whole entry, looked up): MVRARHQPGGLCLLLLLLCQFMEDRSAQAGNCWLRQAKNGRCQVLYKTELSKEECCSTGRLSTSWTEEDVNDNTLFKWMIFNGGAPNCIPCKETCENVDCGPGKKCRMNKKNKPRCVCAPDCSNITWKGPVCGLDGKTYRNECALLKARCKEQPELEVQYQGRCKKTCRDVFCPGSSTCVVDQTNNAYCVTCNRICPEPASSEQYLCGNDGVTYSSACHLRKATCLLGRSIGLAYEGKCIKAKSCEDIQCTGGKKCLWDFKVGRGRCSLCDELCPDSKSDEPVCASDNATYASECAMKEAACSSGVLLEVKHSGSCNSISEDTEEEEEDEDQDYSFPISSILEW
Sequence of Streptavidin (Streptomyces avidinii) (P22629 whole entry, looked up): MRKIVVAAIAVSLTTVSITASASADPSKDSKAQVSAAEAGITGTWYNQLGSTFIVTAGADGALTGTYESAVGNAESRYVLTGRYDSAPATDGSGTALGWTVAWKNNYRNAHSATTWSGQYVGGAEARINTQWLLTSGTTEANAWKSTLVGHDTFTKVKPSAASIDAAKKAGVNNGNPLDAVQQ

As to `COC(=O)[C@@]1(Cc2ccc(F)cc2)[C@H]2c3cc(C(=O)N(C)C)n(Cc4cc(F)cc5c4OCOC5)c3C[C@H]2CN1C(=O)c1ccccc1`, the composite z-score was 1.06 in test [1]; 1.19 in [2]; 1.5 in test [3]; 1 in test [4]; 1.04 in [5]; -0.0284 in test [6]. Also, the composite z-score with Lefty1 came out at 0.444; in [8], 1.06; in [10] it was 0.462; in test [15] it was 1.15; in [16] it was 0.115; in the test with Torsin-1A (Homo sapiens) [17] it was 0.141. In addition, the composite z-score in the test with Torsin-1A (Homo sapiens) [18] was determined as 0.702; in test [19], 0.3. The z-score in [7] is -0.915; in test [9], -0.724 (inactive); in [11] it was -3.74 (inactive); in test [12] it was 0.258 (inactive); in test [13], 0.397 (inactive); in [14], -0.201 (inactive).

With `C=CC1c2cc(O)c(OC)cc2CCN1Cc1cc2c(cc1Br)OCO2` (stereo not given), the composite z-score is 0.976 in [1]; -1.38 in [2]; -0.0181 in [3]; -0.851 in test [4]; 1.27 in [5]; -0.0941 in test [6]. Also, the composite z-score in the test on Lefty1 is 0.504; in test [8] it was -0.623; in test [10], -0.158; in test [15], -0.361; in [16], -0.128; with Torsin-1A (Homo sapiens) [17], 1.34. The values for the composite z-score (with Torsin-1A (Homo sapiens) [18]; in test [19]) were 0.587 and 0.672, respectively. In addition, the z-score in [7] is -1.54; in [9], 0.0715 (inactive); in test [11] it was -5.24 (inactive); in test [12], 0.0937 (inactive); in [13], 0.299 (inactive); in test [14] it was 0.962 (inactive).

As for `COCCOC(=O)N1C(=O)[C@@]2(c3cc(C#Cc4ccc(OC)cc4)ccc31)[C@H](C(=O)Nc1nc3ccccc3s1)[C@H]1C(=O)O[C@H](c3ccccc3)[C@H](c3ccccc3)N1[C@@H]2c1ccc(OCCO)cc1`, the composite z-score in test [1] worked out at 1.14; in test [2] it was 1.12; in test [3], 0.168; in [4], 0.809; in [5], 1.17; in test [6] it was 1.28. Besides, the composite z-score with Lefty1 was 0.87; in test [8] it was 0.494; in test [10], 0.755; in test [15], 1.12; in [16], 0.246; with Torsin-1A (Homo sapiens) [17] it was -0.129. In addition, the composite z-score in the test with Torsin-1A (Homo sapiens) [18] was 0.337; in test [19], 1.84. In addition, the z-score is -2.19 in [7]; -3.71 (inactive) in test [9]; -1.12 (inactive) in test [11]; 0.133 (inactive) in test [12]; 0.757 (inactive) in test [13]; 0.442 (inactive) in test [14].

Turning to `COC(=O)Cn1c(C(=O)N(C)C)cc2c1C[C@H]1CN(C(=O)c3ccccc3)[C@@](Cc3ccc(F)cc3)(C(=O)OC)[C@@H]21`, the composite z-score in [1] is 2.12; in [2] it was 1.02; in test [3], 1.25; in test [4] it was 0.19; in test [5], -0.258; in test [6], 0.386. Moreover, the composite z-score was -0.278 in the test with Lefty1; 1.3 in [8]; 0.398 in test [10]; 0.124 in [15]; 0.382 in test [16]; 0.245 in the test with Torsin-1A (Homo sapiens) [17]. The composite z-score with Torsin-1A (Homo sapiens) [18] was -0.068; in test [19] it was -0.238. Further, the z-score in test [7] was 0.354; in [9] it was 0.897 (inactive); in test [11] it was -0.725 (inactive); in test [12] it was -0.625 (inactive); in [13], 0.207 (inactive); in [14], -0.106 (inactive).

With `COc1ccc(CCNC(=O)[C@@]2(Sc3ccc(C)cc3)CC(=O)N(C3Cc4ccccc4C3)[C@@H]2c2ccc(CO)cc2)cc1`, the composite z-score in test [1] amounted to 1.27; in [2] it was 1.21; in test [3], 1.54; in test [4], 0.434; in test [5], 1.65; in test [6], 2.16. In addition, the composite z-score in the test on Lefty1 worked out at 1.44; in [8], 0.437; in test [10] it was 1.56; in [15], 1.03; in test [16] it was 0.507; with Torsin-1A (Homo sapiens) [17] it was 0.285. Moreover, the values for the composite z-score (in the test with Torsin-1A (Homo sapiens) [18]; in [19]) were 0.811 and 2.07, respectively. For the same compound, the z-score in [7] was 0.927; in [9] it was 0.529 (inactive); in test [11], -5.12 (inactive); in [12] it was -0.926 (inactive); in [13] it was -0.698 (inactive); in [14] it was -0.0678 (inactive).
